The full list was thinned out, with hits kept by preference.
Vaccinia Venus: inhibitors of vaccinia virus (Venus reporter); Vaccinia virus Venus reporter expression, fluorescence; Potency, µM (series often up to 36.5 µM), without a hit: at the top dose activity change, negative = inhibition, hits mostly inhibitors; hit rate 0.46% among 330,000; AID 720580; calls by dose curve; tested in A549 cells; also: potency is read from the fitted curve at half-maximal effect; % is scaled to controls: 0 for no effect and ±100 for the full control effect; nearly all actives have a fitted effect of over 30% in size
Marburg entry inh: Marburg virus entry inhibition; Potency, µM (top dose mostly 37.8 µM), without a hit: at the highest dose activity change, negative = inhibition, actives largely listed as inhibitors; Marburg virus pseudotyped entry inhibition, cell reporter; hit rate 1.8% among 300,000; calls by dose curve; tested in HEK293 cells; also: potency is read from the fitted curve at half-maximal effect; % is scaled to controls: 0 for no effect and ±100 for the full control effect
Shiga inhibitor: blocks Shiga toxin action in Vero cells; Vero cells, Shiga toxin protein synthesis inhibition reporter; inhibition, % at 38.7 µM; hit rate 9.2% among 290,000; AID 2315; in the data active = inhibition mostly above about 28%, no sharp cut-off; inactive = mostly below about 43%; also: 0% is about no effect
VACV mCherry inh: inhibitors of vaccinia virus infection (mCherry reporter signal). Vaccinia virus mCherry reporter infection, fluorescence. Potency, µM (highest dose often 36.5 µM), inactives show at the top dose activity change, negative = inhibition, usual class: inhibitors. hit rate 0.63% among 310,000; calls by dose curve; tested in A549 cells; also: potency is read from the fitted curve at half-maximal effect; % is scaled to controls: 0 for no effect and ±100 for the full control effect; nearly all actives have a fitted effect of over 35% in size
LASV entry inh: inhibitors of Lassa virus binding or cell entry. hit rate 1.2% among 300,000. Potency, µM (top dose mostly 37.9 µM), without a hit: top-dose activity change, negative = inhibition, usual class: inhibitors. Lassa virus pseudotype entry inhibition, cell reporter. AID 540256; calls by dose curve; tested in HEK293 cells; also: potency is read from the fitted curve at half-maximal effect; % is scaled to controls: 0 for no effect and ±100 for the full control effect; nearly all actives have a fitted effect of over 50% in size
Cycloheximide cs: counter-screen for Shiga toxin inhibitors: cycloheximide protein synthesis inhibition; cell reporter, cycloheximide protein synthesis inhibition counterscreen; hit rate 12% among 300,000; max response, %; AID 2314; in the data active = max response mostly above about 13%, no sharp cut-off; inactive = mostly below about 14%; also: read at 38.3 µM for the half of the compounds with a filed dose; 0% is about no effect
Starred values were filed as active, the others as inactive; [ ] = another dose, or the depositor's remark.

How did O=C(NCCCNC(=O)c1ccco1)c1ccc(Cl)cc1 do in these assays?
Vaccinia Venus: 1.6%; Marburg entry inh: inconclusive; Shiga inhibitor: 85.5*; VACV mCherry inh: 2.1%; Cycloheximide cs: 31.5*

How did CCN1CCN(c2cc(C)c3cc(NC(=S)NCCN(C)C)ccc3n2)CC1 do in these assays?
Vaccinia Venus: -29.9%; Marburg entry inh: inconclusive; Shiga inhibitor: -5.0; VACV mCherry inh: -28.5%; LASV entry inh: inconclusive; Cycloheximide cs: 2.2

Results for O=C(Cc1ccccc1[N+](=O)[O-])N1CCN(c2ccccc2F)CC1 ?
Vaccinia Venus: -8.0%; Marburg entry inh: inconclusive; Shiga inhibitor: 13.7; VACV mCherry inh: inactive; LASV entry inh: 3.4%; Cycloheximide cs: 12.3*

How did COCC(=O)Nc1cc(C(=O)N2CCSCC2)cc2nc(-c3ccccc3)n(C)c12 do in these assays?
Vaccinia Venus: -12.3%; VACV mCherry inh: -0.2%

Results for C=CC(=O)Nc1ccc(Nc2nc(NC3CCC(N(C)C)CC3)nc3c2ncn3C(C)C)cc1 (centres undefined) ?
Vaccinia Venus: 1.12µM*; VACV mCherry inh: inconclusive

Results for COc1ccc(-n2c(SCC(=O)NCc3ccco3)nc3sc4c(c3c2=O)CCN(C)C4)cc1 ?
Shiga inhibitor: 21.6; Cycloheximide cs: 20.4

How did Cc1cccc(OCCOCCSc2ncccn2)c1 do in these assays?
Vaccinia Venus: -1.8%; Marburg entry inh: inconclusive; Shiga inhibitor: 40.7; LASV entry inh: inconclusive; Cycloheximide cs: 10.4*

What do the screens show for `O=C(CN1CCN(S(=O)(=O)c2ccc(F)cc2)CC1)Nc1ccc(Cl)c(C(F)(F)F)c1`?
Vaccinia Venus: inconclusive; Marburg entry inh: inconclusive; Shiga inhibitor: -9.3; LASV entry inh: 11.2µM*; Cycloheximide cs: 1.4

What do the screens show for `CCOC(=O)c1ccccc1NC(=O)CN1CCCN(Cc2cccc(Cl)c2)S1(=O)=O`?
Vaccinia Venus: -11.2%; VACV mCherry inh: -4.7%; LASV entry inh: inconclusive

Results for O=C(Nc1ccc(NC(=O)c2cccs2)cc1)c1ccc(Br)o1 ?
Vaccinia Venus: -11.4%; Marburg entry inh: -0.3%; Shiga inhibitor: 28.2; LASV entry inh: -13.8%; Cycloheximide cs: 14.3

What do the screens show for `O=C(O)c1ccc(COc2ccc(CO)cc2Cl)cc1`?
Vaccinia Venus: -8.7%; Marburg entry inh: inconclusive; Shiga inhibitor: 71.9*; VACV mCherry inh: -21.9%; LASV entry inh: -27.2%; Cycloheximide cs: 28.7*

How did CCc1c(C)sc(NC(=O)c2cc(C3CC3)on2)c1C#N do in these assays?
Vaccinia Venus: -18.7%; Shiga inhibitor: -9.7; VACV mCherry inh: -7.2%; Cycloheximide cs: -2.8

What do the screens show for `Cn1c(SCc2ccccc2)nnc1-c1ccco1`?
Vaccinia Venus: 2.6%; Marburg entry inh: 26.2%[46.1 µM]; Shiga inhibitor: 82.4*; VACV mCherry inh: -17.6%; LASV entry inh: inconclusive; Cycloheximide cs: 40.8*

Results for COc1ccccc1NC(=O)Cc1coc2cc(C)ccc12 ?
Marburg entry inh: 6.9%; Shiga inhibitor: 24.3; LASV entry inh: 4.1%; Cycloheximide cs: 24.0*

What do the screens show for `CCCCOC(OCCCC)C(O)CSc1ccc2ccccc2c1` (centres undefined)?
Marburg entry inh: -28.4%[14.2 µM]

Results for Cc1cc(/C=N/NC(=O)c2cccc(F)c2)c(C)n1-c1ccccc1 ?
Shiga inhibitor: 50.0; Cycloheximide cs: 25.4

How did COc1ccc(CNC(=O)C2CCN(C(=O)c3ccc(-c4ccccc4)cc3)CC2)cc1 do in these assays?
Vaccinia Venus: -16.8%; Marburg entry inh: inconclusive; Shiga inhibitor: -4.0; VACV mCherry inh: -1.6%; LASV entry inh: 2.51µM*; Cycloheximide cs: -2.3

What do the screens show for `COc1ccc(C(=O)OCC(=O)NCCCc2ccccc2)cc1[N+](=O)[O-]`?
Vaccinia Venus: -1.0%; Marburg entry inh: 0.3%; Shiga inhibitor: 12.4; VACV mCherry inh: -3.9%; LASV entry inh: 15.9%; Cycloheximide cs: 4.8

Results for Nc1nonc1-c1noc(-c2ccccc2)n1 ?
Vaccinia Venus: -12.0%; Marburg entry inh: inconclusive; Shiga inhibitor: 57.2*; VACV mCherry inh: -7.2%; LASV entry inh: 37.0%[14.3 µM]; Cycloheximide cs: 41.6*

Screening data deposited in PubChem by National Center for Advancing Translational Sciences (NCATS).
